Drawing on PubChem BioAssay (EPA / NIEHS), this text covers AC50 and outcome for 40 compounds.

By AC50 is commonly meant the concentration giving half of the maximal activity seen.

Molecules are shown by their SMILES. Calls of active or inactive are those of the source. The calls were made as follows: active = hit-call score of the fitted dose curve at least 0.9, where 1 is the maximum; inactive = score below 0.9.

Read-out in this assay: Interleukin-1 alpha (IL1a), IL1A (gene 3552)
Nature of the assay: BSK_KF3CT_IL1a: BioMAP Diversity Plus: KF3CT Assay for Interleukin-1 alpha (IL1a) Biomarker Activity (AID 2283070). Particulars: primary human keratinocytes with fibroblasts; actives raise or lower the signal. As to the method:
BSK_KF3CT is a cell-based, multiplexed-readout assay that uses keratinocytes and foreskin fibroblasts, a human skin primary cell co-culture, with measurements taken at 24 hours after chemical dosing in a 96-well plate.BSK_KF3CT_IL1a is an assay component measured in the BSK_KF3CT assay. It measures IL-1a antibody related to regulation of gene expression using ELISA technology.Data from the assay component BSK_KF3CT_IL1a was analyzed into 1 assay endpoint. This assay endpoint, BSK_KF3CT_IL1a, was analyzed with bidirectional fitting relative to DMSO as the negative control and baseline of activity. Using a type of binding reporter, gain or loss-of-signal activity can be used to understand changes in the signaling as they relate to the gene IL1A. Furthermore, this assay endpoint can be referred to as a primary readout, because this assay has produced multiple assay endpoints where this one serves a signaling function. To generalize the intended target to other relatable targets, this assay endpoint is annotated to the cytokine intended target family, where the subfamily is interleukins.
The levels of cell surface (or secreted, indicated by the prefix "s") biomarker endpoints were measured by ELISA. Overt cytotoxicity to cells in confluent adherent cultures (all systems other than the BT system) was assessed by measuring total protein levels using sulforhodamine B (SRB) staining in parallel cultures at the time of biomarker measurements, indicated as SRB endpoints. For proliferation assays for adherent cell types, individual cell types are cultured at sub-confluence and relative cell numbers quantified by SRB staining at time points optimized for each system (48 h: 3C and CASM3C systems; 72 h: BT and HDF3CGF systems; 96 h: SAg system). SRB was performed by staining cells with 0.1% SRB after fixation with 10% TCA and reading wells at 560 nm.Viability and proliferation of PBMC (T cells) was quantified by Alamar Blue reduction for the SAg and BT systems. For PBMC viability (referred to as PBMC Cytotoxicity within the assay endpoint names), cells were plated (75,000/well in a 96-well plate) and then chemical samples added for 1 h before addition of activators, SEB and TSST-1 (20 ng/mL final concentration each). Cells were incubated for 90 h. Then, Alamar Blue (20 uL/well) (Invitrogen, Cat DAL1100) was added for 6 h, and the plates were read with a fluorescence microplate reader at 546/580 nm (excitation/emission). For PBMC proliferation, cells were plated and activated as above but incubated for only 16 h prior to addition of Alamar Blue. Plates were read after 6 h.
On to `CCCCCCc1ccc(O)cc1O`, for which the AC50 is 30.3 µM (active).

Turning to `O=C1CCCCCN1`, the outcome was inactive.

`CC/C(=C\C(=N/O)C(N)=O)C(C)[N+](=O)[O-]` (stereo not given): the outcome was inactive.

On to `CNS(=O)(=O)c1cc(C(=O)N2CCC(CCN3C4CCC3CC(n3c(C)nc5ccccc53)C4)(c3cccc(F)c3)CC2)c(Cl)cc1F` (stereo not given), for which the result was inactive.

Consider `CC(C)=CCC/C(C)=C/CO`, for which the outcome was inactive.

`O=C(OC[C@H]1O[C@@H](OC(=O)c2cc(O)c(O)c(OC(=O)c3cc(O)c(O)c(O)c3)c2)[C@H](OC(=O)c2cc(O)c(O)c(OC(=O)c3cc(O)c(O)c(O)c3)c2)[C@@H](OC(=O)c2cc(O)c(O)c(OC(=O)c3cc(O)c(O)c(O)c3)c2)[C@@H]1OC(=O)c1cc(O)c(O)c(OC(=O)c2cc(O)c(O)c(O)c2)c1)c1cc(O)c(O)c(OC(=O)c2cc(O)c(O)c(O)c2)c1`: the AC50 is 6.1 µM (active).

As for `CC(C)CC(C)(O)C#CC(C)(O)CC(C)C` (stereo not given), the outcome was inactive.

As to `CC1(C)C(=O)N(Br)C(=O)N1Br`, the outcome was inactive.

On to `CC(O)CN(CCN(CC(C)O)CC(C)O)CC(C)O` (stereo not given), for which the outcome was inactive.

With `CCN(C(=O)c1cc(C)cc(OC[C@H](C)Nc2ccncc2)c1)C(C)C`, the result was inactive.

Regarding `CC(C)CCCCCCOC(=O)c1ccc(C(=O)OCCCCCCC(C)C)c(C(=O)OCCCCCCC(C)C)c1`, the outcome was inactive.

Consider `O=C(O)c1cc(N=Nc2ccc(S(=O)(=O)Nc3ccccn3)cc2)ccc1O`, for which the outcome was inactive.

Turning to `COC(=O)CC(=O)OC`, the outcome was inactive.

As for `CC(C)=CCC/C(C)=C\CO`, the outcome was inactive.

Consider `COc1ccc2sc(C(=O)Nc3nnn[nH]3)c(OC(C)C)c2c1`, for which the AC50 was 19.9 µM (active).

Turning to `CC(C)CCCCCCCOC(=O)CCCCC(=O)OCCCCCCCC(C)C`, the outcome was inactive.

Turning to `CNCc1ccc(NC(=O)c2c[nH]c3c2C(=O)CCC3)cc1`, the result was inactive.

`Nc1nc2ncc(CNc3ccc(C(=O)N[C@@H](CCC(=O)O)C(=O)O)cc3)nc2c(=O)[nH]1`: the outcome was inactive.

In the case of `Cn1cnc([N+](=O)[O-])c1Sc1ncnc2nc[nH]c12`, the outcome was inactive.

With `CC[C@H](C)C(=O)O[C@H]1C[C@@H](C)C=C2C=C[C@H](C)[C@H](CC[C@@H]3C[C@@H](O)CC(=O)O3)[C@H]21`, the AC50 is 33.5 µM (active).

Regarding `COc1ccc(/C=C/S(=O)(=O)NC(=O)c2ccc(C)cc2Cl)cc1`, the AC50 was 8.09 µM (active).

With `CC1=CC(=O)CC(C)(C)C1`, the outcome was inactive.

Turning to `CCCCCCCCCCCCc1ccccc1`, the outcome was inactive.

As to `CCCCC(CC)COC(=O)CCCCCCCCC(=O)OCC(CC)CCCC` (stereo not given), the outcome was inactive.

Turning to `C=CC(=C)CCC=C(C)C`, the result was inactive.

`CCOC(=O)COc1ccc2c(c1)CC(NCC(O)c1cccc(Cl)c1)CC2` (stereo not given): the outcome was inactive.

Consider `CC(C)=CCCC(C)=CC=O`, for which the outcome was inactive.

On to `C1=CCCC=CCCC=CCC1`, for which the result was inactive.

With `O=C1CCC(N2C(=O)c3ccccc3C2=O)C(=O)N1` (stereo not given), the outcome was inactive.

As for `CC(=O)OC[C@H]1O[C@@](COC(C)=O)(O[C@H]2O[C@H](COC(C)=O)[C@@H](OC(C)=O)[C@H](OC(C)=O)[C@H]2OC(C)=O)[C@@H](OC(C)=O)[C@@H]1OC(C)=O`, the result was inactive.

In the case of `COCCOCCOCCOC`, the outcome was inactive.

For `O=C(NS(=O)(=O)/C=C/c1ccccc1)c1ccc(F)cc1Cl`, the result was inactive.

In the case of `O=c1n(CC2CO2)c(=O)n(CC2CO2)c(=O)n1CC1CO1` (stereo not given), the result was inactive.

Consider `Oc1ccc2c(c1)-c1ccccc1C2`, for which the outcome was inactive.

On to `C1N2CN3CN1CN(C2)C3`, for which the result was inactive.

`Clc1nc(Cl)c(Cl)c(Cl)c1Cl`: the outcome was inactive.

Take `Nc1ccc(Nc2ccccc2)cc1`: the result was inactive.

Consider `CC(C)(O)c1coc(S(=O)(=O)NC(=O)Nc2c3c(cc4c2CCC4)CCC3)c1`, for which the result was inactive.

On to `Nc1cccc(N)c1`, for which the result was inactive.

In the case of `O=P(OC(CCl)CCl)(OC(CCl)CCl)OC(CCl)CCl`, the result was inactive.
